Source: PubChem BioAssay (EPA / NIEHS)
Activity calls are given as the source filed them. The calls were made as follows: active = hit-call score of the fitted dose curve at least 0.9, where 1 is the maximum; inactive = score below 0.9.

Assays:
[1] = ATG_NFI_CIS: Attagene CIS-FACTORIAL HepG2 Assay for human Nuclear Factor I (NFI) (AID 2282989); settings: HepG2 cis-regulatory reporter, NFI response element transcription; actives raise or lower the signal
Summary of the method: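 After transient transfection of HepG2 with cis-promoter reporter constructs and 24 h dosing, RNA is reverse-transcribed, amplified, 6-FAM end-labelled and HpaI-digested before capillary analysis. Bidirectional curve fitting against DMSO.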

[2] = ATG_NF_kB_CIS: Attagene CIS-FACTORIAL HepG2 Assay for human Nuclear Factor Kappa B (NF-kB) (AID 2282991); settings: HepG2 Attagene cis-factorial NF-kB reporter mRNA; actives raise or lower the signal
Summary of the method: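 HepG2 cells transfected with cis-promoter-driven reporter units, so endogenous transcription factor activity is measured. Reporter mRNA quantified 24 h after dosing by RT-PCR and capillary electrophoresis, with bidirectional fitting against DMSO.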

[3] = ATG_NRF2_ARE_CIS: Attagene CIS-FACTORIAL HepG2 Assay for human Nuclear Factor Erythroid 2 Related Factor 2 (NFR2) response to Antioxidant Response Elements (ARE) (AID 2282992); settings: HepG2 Attagene ARE/NRF2 reporter, transcription factor activity; actives raise or lower the signal
Summary of the method: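 HepG2 cells transiently transfected with multiplexed cis-regulated reporter transcription units measure endogenous transcription factor activity. Reporter mRNA at 24 h is quantified by RT-PCR, fluorescent labelling and capillary electrophoresis, with bidirectional fitting relative to DMSO.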

[4] = biological target: Cellular tumor antigen p53 (Homo sapiens) (UniProt P04637); test: ATG_p53_CIS: Attagene CIS-FACTORIAL HepG2 Assay for human p53 Transcription Factor (AID 2282994); settings: HepG2 p53 cis-element reporter, Attagene mRNA; actives raise or lower the signal
Summary of the method: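 HepG2 cells transiently transfected with multiplexed cis-regulated reporter transcription units read endogenous TF activity. After 24 h compound exposure, reporter mRNA was quantified by RT-PCR, fluorescent labelling, HpaI digestion and capillary electrophoresis; bidirectional fits versus DMSO baseline.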

[5] = ATG_Oct_MLP_CIS: Attagene CIS-FACTORIAL HepG2 Assay for human Octamer-Binding Transcription Factor (Oct) (AID 2282993); settings: HepG2 Attagene cis-factorial Oct reporter, mRNA; actives raise or lower the signal
Summary of the method: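 Cells of the HepG2 line express promoter-controlled reporter sequences whose mRNA levels, after 24 h treatment, are measured by RT-PCR and capillary electrophoresis. Increases and decreases are scored relative to DMSO.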

[6] = biological target: Myc proto-oncogene protein (Homo sapiens) (UniProt P01106); test: ATG_Myc_CIS: Attagene CIS-FACTORIAL HepG2 Assay for human Myelocytomatosis (Myc) Proto-Oncogene Transcription Factor (AID 2282990); settings: HepG2, Attagene cis-reporter transcription factor activity; actives raise or lower the signal
Summary of the method: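 Read-out: fluorescent reporter mRNA fragments resolved by capillary electrophoresis after RT-PCR. Human HepG2 liver cells carried transfected cis-element reporter units and were dosed for 24 h. Gain or loss of signal fitted relative to DMSO baseline.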

[7] = BSK_3C_TissueFactor: BioMAP Diversity Plus: 3C Assay for Tissue Factor Biomarker Activity (AID 2282997); settings: BioMAP 3C HUVEC, tissue factor biomarker readout; actives raise or lower the signal
Summary of the method: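 Human vascular primary cells (umbilical vein endothelium) received test chemical; Tissue Factor was determined by ELISA at 24 h, and both gain and loss of signal versus DMSO were fitted.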

[8] = BSK_3C_uPAR: BioMAP Diversity Plus: 3C Assay for Urokinase-type plasminogen activator receptor (uPAR) Biomarker Activity (AID 2282998); settings: BioMAP 3C HUVEC, uPAR biomarker ELISA; actives raise or lower the signal
Summary of the method: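 Endothelial primary cells of human umbilical vein origin received test chemical; 24 h later uPAR was assayed by ELISA. Fitting was bidirectional, DMSO as negative control.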

[9] = BSK_3C_VCAM1: BioMAP Diversity Plus: 3C Assay for Vascular cell adhesion molecule 1 (VCAM1) Biomarker Activity (AID 2282999); settings: BioMAP 3C HUVEC, VCAM1 ELISA, cytokine-stimulated; actives raise or lower the signal
Summary of the method: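 Human umbilical vein endothelial cells (3C system), biomarker read by ELISA 24 h after dosing; bidirectional fit against DMSO baseline. Cytotoxicity tracked by SRB total-protein staining in parallel cultures at biomarker time.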

[10] = BSK_4H_Eotaxin3: BioMAP Diversity Plus: 4H Assay for Eotaxin 3 Biomarker Activity (AID 2283000); settings: primary human endothelial cells (HUVEC); actives raise or lower the signal
Summary of the method: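 Readout is Eotaxin-3 (CCL26) level by ELISA in primary human umbilical vein endothelial cells harvested 24 h after chemical exposure; activity fitted in both directions against DMSO control.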

Measured: AC50

Sequence of Cellular tumor antigen p53 (Homo sapiens) (P04637 whole entry, looked up): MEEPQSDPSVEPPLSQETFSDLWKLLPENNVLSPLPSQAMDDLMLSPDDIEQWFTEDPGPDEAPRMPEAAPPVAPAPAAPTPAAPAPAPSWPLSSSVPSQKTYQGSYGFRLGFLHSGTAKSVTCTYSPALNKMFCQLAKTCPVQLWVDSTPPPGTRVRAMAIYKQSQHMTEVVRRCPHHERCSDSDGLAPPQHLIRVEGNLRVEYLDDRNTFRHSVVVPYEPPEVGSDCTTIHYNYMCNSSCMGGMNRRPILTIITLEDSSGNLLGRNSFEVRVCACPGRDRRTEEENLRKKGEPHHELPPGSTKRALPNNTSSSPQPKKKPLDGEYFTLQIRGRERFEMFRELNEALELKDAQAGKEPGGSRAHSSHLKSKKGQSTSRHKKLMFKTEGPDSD
Sequence of Myc proto-oncogene protein (Homo sapiens) (P01106 whole entry, looked up, the tested form may be a part): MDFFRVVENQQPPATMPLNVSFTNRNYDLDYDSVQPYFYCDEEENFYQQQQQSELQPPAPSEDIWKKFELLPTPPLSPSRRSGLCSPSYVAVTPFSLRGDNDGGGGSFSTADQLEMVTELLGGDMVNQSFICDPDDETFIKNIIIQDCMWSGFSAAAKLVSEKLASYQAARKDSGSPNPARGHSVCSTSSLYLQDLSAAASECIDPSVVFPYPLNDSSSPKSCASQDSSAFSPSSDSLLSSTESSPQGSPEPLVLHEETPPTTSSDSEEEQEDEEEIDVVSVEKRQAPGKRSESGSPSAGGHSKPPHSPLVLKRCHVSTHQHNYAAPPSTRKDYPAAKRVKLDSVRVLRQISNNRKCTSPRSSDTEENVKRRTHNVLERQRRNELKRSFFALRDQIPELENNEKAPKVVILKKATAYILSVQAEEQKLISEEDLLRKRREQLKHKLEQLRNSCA

O=C(O)c1ccc(C(=O)O)cc1
inactive: [1] | [2] | [3] | [4]

C=CC(=O)OCCOCCOCC
inactive: [1] | [5] | [4]
active: [2] 9.52 µM | [3] 26 µM

CC(=O)C(C)=O
active: [3] 37.4 µM
inactive: [1] | [2] | [5] | [4]

CCCCCOC(=O)CCC
inactive: [1] | [2] | [3] | [4]

O=S(=O)(O)c1ccc(O)c2ncccc12
inactive: [1] | [2] | [3] | [5] | [4]

O=C(O)COCCN1CCN(C(c2ccccc2)c2ccc(Cl)cc2)CC1 (stereo unspecified)
inactive: [6] | [5] | [4]

CCCCCCCCCCCCCCCC(=O)OC[C@H](O)[C@H]1OC(=O)C(O)=C1O
inactive: [1] | [2] | [5] | [4]
active: [3] 66.8 µM

O=C1CCCCCCCCCCCCCCO1
active: [5] 69.4 µM | [7] 26.5 µM | [8] 20 µM | [9] 17.9 µM | [10] 27.3 µM
inactive: [1] | [4]

O=C(Nc1ccccc1)c1cc([N+](=O)[O-])ccc1Cl
active: [3] 34.6 µM | [4] 68.6 µM
inactive: [1] | [2] | [5]

Fc1c(F)c(F)c(Br)c(F)c1F
inactive: [1] | [2] | [3] | [5] | [4]

CCCCCCCCCCCCCC(=O)O
active: [3] 65.5 µM
inactive: [1] | [5] | [4]

C=C(C)C(=O)Nc1ccc(Cl)c(Cl)c1
inactive: [1] | [2] | [4]
active: [3] 13.6 µM | [5] 26.5 µM

COCCOCCOCCOCCOCCO
inactive: [1] | [2] | [3] | [5] | [4]

Nc1ccc(S(N)(=O)=O)cc1
inactive: [1] | [3] | [5] | [4]

O=c1[nH]c(=O)n([C@H]2CCCO2)cc1F
inactive: [1] | [2] | [3] | [5] | [4]

CCCCNC(=O)NS(=O)(=O)c1ccc(C)cc1
inactive: [1] | [3] | [4]

CCCC1CCC(=O)O1 (stereo unspecified)
inactive: [1] | [2] | [3] | [5] | [4]

O=P(c1ccccc1)(c1ccccc1)c1ccccc1
not listed: [6]
inactive: all other assays above

Cc1cc(C2(c3cc(C)c(O)cc3C)OS(=O)(=O)c3ccccc32)c(C)cc1O
not listed: [2] | [6]
inactive: all other assays above

CCCC(=O)c1cc(O)c(O)cc1O
inactive: [1] | [2] | [3] | [5] | [4]

COC(=O)Cc1cccc2ccccc12
inactive: [1] | [2] | [3] | [5] | [4]

CC(CN1c2ccccc2Sc2ccccc21)N(C)C (stereo unspecified)
inactive: [1] | [2]
active: [5] 38.8 µM | [4] 30.5 µM

CCN(CC)c1ccc(C(=C2C=CC(=[N+](CC)CC)C=C2)c2ccc(S(=O)(=O)O)cc2S(=O)(=O)[O-])cc1
inactive: [1] | [2] | [5] | [4]

CNCCCC12CCC(c3ccccc31)c1ccccc12
active: [1] 11.1 µM | [5] 15.4 µM | [4] 16 µM
inactive: [2] | [3]

CC[Si](OC(C)=O)(OC(C)=O)OC(C)=O
not listed: [3] | [6]
inactive: all other assays above

COC(C)CCO (stereo unspecified)
inactive: [1] | [2]
active: [3] 63.3 µM | [5] 151 µM | [4] 162 µM

O=C(O)c1cn(C2CC2)c2cc(N3CCNCC3)c(F)cc2c1=O
not listed: [1] | [2] | [3]
inactive: all other assays above

CNC(=O)Oc1ccc2c(c1)[C@]1(C)CCN(C)[C@@H]1N2C
active: [3] 100 µM
inactive: [1] | [2] | [5] | [4]

C=CC(C)(CCC=C(C)C)OC=O (stereo unspecified)
inactive: [1] | [5] | [4]
active: [3] 153 µM

CC(C)(C)c1n[nH]c(=S)n(N)c1=O
inactive: [1] | [2] | [3] | [4]

N#Cc1ccc(CC(=NNC(=O)Nc2ccc(OC(F)(F)F)cc2)c2cccc(C(F)(F)F)c2)cc1
not listed: [6]
inactive: all other assays above

CN(C)CCOCCN(C)C
inactive: [1] | [2] | [3] | [5] | [4]
